Test results as given in PubChem BioAssay AID2661 (Broad Institute, 2010).
Hit rate of the full screen: of about 320,000 compounds, about 240 (0.075%) were called active. The sample holds actives, similar compounds and a random draw of the others, so the mix is not that of the screen. A number with no mark means an inactive call.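 The calls were made as follows: active = inhibition at or above 25%, using the most active replicate where run in duplicate; inactive = inhibition below 25%.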

target: Serine/threonine-protein kinase 33 (Homo sapiens) (UniProt Q9BYT3); experiment: STK33 phosphorylation of MBP blockers – biochemical, ADP-Glo luminescence, homogeneous, cell-free, primary screen (AID 2661); settings: purified STK33, MBP phosphorylation, at 10 µM, hits give high values
Sequence (Q9BYT3 whole entry, looked up): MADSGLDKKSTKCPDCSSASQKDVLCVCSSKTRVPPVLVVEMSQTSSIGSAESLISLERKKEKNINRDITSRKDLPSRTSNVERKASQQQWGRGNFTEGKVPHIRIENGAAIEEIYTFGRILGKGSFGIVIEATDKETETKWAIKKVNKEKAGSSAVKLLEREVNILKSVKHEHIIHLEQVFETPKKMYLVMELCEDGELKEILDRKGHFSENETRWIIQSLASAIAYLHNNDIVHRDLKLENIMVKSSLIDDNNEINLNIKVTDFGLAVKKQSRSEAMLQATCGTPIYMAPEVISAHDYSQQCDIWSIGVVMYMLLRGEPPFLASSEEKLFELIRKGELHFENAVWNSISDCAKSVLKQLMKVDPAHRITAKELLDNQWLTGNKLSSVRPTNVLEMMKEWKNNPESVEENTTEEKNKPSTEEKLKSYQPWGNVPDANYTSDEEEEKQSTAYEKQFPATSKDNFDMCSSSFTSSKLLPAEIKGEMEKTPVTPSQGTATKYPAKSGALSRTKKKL

Row | Compound | inhibition
1 | O=C(CN1C(=O)NC2(CCCCCCC2)C1=O)NCc1ccc(F)cc1 | 0.305%
2 | COc1ccc2nc3n(c(=O)c2c1)-c1ccc(Cl)cc1C(=O)NC3Cc1ccccc1 (stereo not given) | 0.119%
3 | Fc1ccc2cnc(-c3ccccc3)cc2c1 | -0.562%
4 | Cc1ccc(C(=O)Nc2ccccc2-c2ccccc2)cc1S(=O)(=O)Nc1ccccc1 | -1.82%
5 | O=C(COC(=O)c1ccncc1)Nc1ccc2c(c1)OCO2 | 0.121%
6 | COc1cc(/C=C/C(=O)OCC(=O)NCCCc2ccccc2)ccc1O | -0.517%
7 | O=C(CNC(=O)c1n[nH]c2ccccc12)Nc1cc(Cl)ccc1Cl | 1.57%
8 | COc1ccc(C(=O)O)cc1S(=O)(=O)NC1CCN(Cc2ccccc2)CC1 | -0.986%
9 | CN(CC(=O)NCCc1ccc(S(N)(=O)=O)cc1)CC(=O)Nc1ccc(F)c(F)c1F | -2.4%
10 | O=C1N=C(N2CCCC2)S/C1=C\c1cccc(Br)c1 | -0.704%
11 | COc1cc(N=Cc2c(O)[nH]c3ccccc23)cc(OC)c1OC | 58.4% (active)
12 | COc1ccc2sc(-c3ccc(S(C)(=O)=O)cc3)c(-c3ccc(C(N)=O)cc3)c2c1 | 0.996%
13 | Cc1cccc(NC(=S)Nc2ccc3cn[nH]c3c2)c1 | 11.6%
14 | COc1cc(NC(=O)COC(=O)c2ccc([N+](=O)[O-])s2)cc(OC)c1OC | -0.723%
15 | COc1cc(OC)cc(C(=O)NCC(=O)OCC(=O)NC(C)CCc2ccccc2)c1 (stereo not given) | -0.78%
16 | O=C(Nc1cccc(S(=O)(=O)N2CCOCC2)c1)C12CC3CC(CC(C3)C1)C2 | -0.903%
17 | CCOC(=O)[C@H]1[C@H]2COc3cc(OC)ccc3[C@@H]2N2C(=O)CN(Cc3ccc(Cl)cc3)C(=O)[C@@]12C | 0.914%
18 | NC(=O)Nc1ccc(C(=O)OCC(=O)NC2CCCc3ccccc32)cc1 (stereo not given) | -0.0928%
19 | COc1c(O)cc2oc(-c3ccc(O)c(O)c3)cc(=O)c2c1O | 44.2% (active)
20 | COc1cc(C(=O)NC2CCN(C)CC2)ccc1Nc1ncc2c(n1)N(C1CCC(O)CC1)CCC(=O)N2C (stereo not given) | 54.5% (active)
21 | Cc1ccc(C)c(NC(=O)COC(=O)c2nn(C)c(=O)c3ccccc23)c1 | 0.213%
22 | Cc1ccc2c(c1)NC(=O)[C@@]1(C)[C@@H](c3ccccc3)[C@H]3COc4ccc(Cl)cc4[C@@H]3N1C2=O | -0.222%
23 | S=C(Nc1cccc(Cl)c1)Nc1ccc2cn[nH]c2c1 | 27% (active)
24 | COc1ccc(C(=O)Nc2cc(S(=O)(=O)N3CCCC3)ccc2Cl)cc1 | 0.138%
25 | O=C(Nc1ccccc1-c1nnn(CC(=O)N2CCN(c3ccccc3)CC2)n1)c1cccs1 | -0.118%
26 | O=S(=O)(Nc1ncnc2sccc12)c1cccc(F)c1 | -0.694%
27 | O=C(NCc1ccc2c(c1)OCO2)c1cc([N+](=O)[O-])ccc1N1CCOCC1 | 0.302%
28 | COc1ccc(Cl)cc1NC(=O)COC(=O)c1ccc(Br)o1 | -0.284%

Row | Compound | inhibition
29 | Cc1ccc(S(=O)(=O)N2CCCCC2)cc1NC(=O)CCNC(=O)c1ccccc1 | -0.0957%
30 | COc1ccc(N=Cc2c(O)[nH]c3ccccc23)cc1OC | 52.5% (active)
31 | Cc1cc(C)nc(N/N=C/c2ccc([N+](=O)[O-])o2)n1 | 0.179%
32 | O=C(COC(=O)c1cc(S(=O)(=O)N2CCOCC2)ccc1F)NC1CC1 | -1.08%
33 | CCC(CO)Oc1cc(NC(=O)c2ccc(Cl)cc2)c2ncn(C(C)C)c2c1 (stereo not given) | -0.728%
34 | Cc1noc(C)c1NC(=O)Nc1ccc2c(c1)C(=O)N([C@H](C)CO)C[C@H](C)[C@@H](CN(C)S(=O)(=O)c1cn(C)cn1)O2 | -0.91%
35 | O=C(Nc1cccc(S(=O)(=O)NC2=NCCC2)c1)c1ccc(F)cc1F | -1.19%
36 | Cn1cccc1C(=O)OCC(=O)NCCc1ccccc1 | -0.939%
37 | Oc1ccc(N=Cc2sc3ccccc3c2Cl)cc1 | 1.25%
38 | CC(C)Cn1c(SCC(=O)Nc2ccc(Cl)cc2F)nc(O)cc1=O | -0.953%
39 | COc1ccccc1N=Cc1c(O)c2ccccc2oc1=O | -1.49%
40 | COc1ccccc1C(=O)OCC(=O)Nc1cccc(S(=O)(=O)NC2=NCCCCC2)c1 | -2.03%
41 | O=C1N=C(N2CCc3ccccc3C2)S/C1=C\c1ccc(O)cc1 | 11%
42 | O=C1COc2ccc(C(=O)COC(=O)c3ccccc3Cl)cc2N1 | -0.902%
43 | COc1ccc(-c2c(C#Cc3ccsc3)c3cc(-c4ccc(CN5CCOCC5)cc4)ccc3n2C)cc1 | -0.0231%
44 | COC(=O)c1ccc(CNC(=O)c2ccc(S(=O)(=O)N3CCCCCC3)cc2)cc1 | -0.472%
45 | Cc1cccc(C(=O)OCC(=O)NC(C)C2CC3CCC2C3)c1O (stereo not given) | -0.0496%
46 | C=CC[C@@H](CC(=O)N[C@@H](CO)Cc1ccccc1)C(=O)N[C@H](COC(=O)[C@H](CC=C)CC(=O)OC(C)(C)C)Cc1ccccc1 | -0.409%
47 | Cc1onc(-c2c(F)cccc2Cl)c1C(=O)OCC(=O)N1C(C)CCCC1C (stereo not given) | -0.377%
48 | O=C(Cn1cnc2c(OCc3ccccc3)ncnc21)NCc1nc2ccccc2[nH]1 | 0.0433%
49 | CCN(c1ccccc1)S(=O)(=O)c1ccc(C(=O)Nc2ccccc2OC)cc1 | -0.186%
50 | CCOC(=O)COc1cc(O)c2c(=O)cc(-c3ccccc3)oc2c1 | 1.27%
51 | Cc1ccsc1C(=O)NCCc1ccco1 | -0.976%
52 | CC(NC(=O)COC(=O)CCC(=O)c1ccc(Cl)cc1)c1ccccc1 (stereo not given) | 0.0433%
53 | C=CCC[C@@H](Cc1ccc(F)cc1)C(=O)OC[C@H](Cc1c[nH]c2ccccc12)NC(=O)[C@@H](CC=C)CC(=O)N(CCO)Cc1ccccc1 | -0.461%
54 | COc1cc(/C=N/NC(=O)Cc2ccccc2)cc(OC)c1OC | -2.17%
55 | COc1ccc(-c2nc3cnccn3c2NC2CCCCC2)cc1-c1cccc(Cl)c1 | 0.0525%
